# Screens as filed in PubChem BioAssay.
# SARS PLpro yeast: SARS-CoV PLP inhibition in yeast; S. cerevisiae expressing SARS-CoV PLpro, growth rescue; Potency, µM (series often up to 32.9 µM), for the others: top-dose activity, positive = growth rescue, most hits filed as activators; 0.19% of 330,000 active; AID 485353; calls by dose curve; also: potency is read from the fitted curve at half-maximal effect; 0% is about no effect; nearly all actives have a fitted effect of over 55% in size
# Cycloheximide cs: counter-screen for Shiga toxin inhibitors: cycloheximide protein synthesis inhibition | cell reporter, cycloheximide protein synthesis inhibition counterscreen | max response, % | 12% of 300,000 active; in the data active = max response mostly above about 13%, no sharp cut-off; inactive = mostly below about 14%; also: read at 38.3 µM for the half of the compounds with a filed dose; 0% is about no effect
# NS1 inh: influenza NS1 inhibition; Potency, µM (titrated, usually from 46.1 µM), inactives show at the highest dose activity, positive = more growth; AID 2326; 0.4% of 270,000 active; calls by dose curve; also: potency is read from the fitted curve at half-maximal effect; actives are rising curves; nearly all actives have a fitted effect of over 50% in size
#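 S. cerevisiae expressing influenza A NS1, grown in glucose, washed, then diluted 1:100 into pH 6.0 -URA galactose medium with 23 nl compound. Growth recovery read as OD600; NS1-free strain serves as control.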
# Shiga toxin inh: inhibitors of Shiga toxin in Vero cells. Vero cells, Shiga toxin protein synthesis inhibition reporter. inhibition, % at 38.7 µM. 9.2% of 290,000 active; in the data active = inhibition mostly above about 28%, no sharp cut-off; inactive = mostly below about 43%; also: 0% is about no effect
# Pf growth 96h: P. falciparum growth inhibition at 96 hours | AID 504834 | 6.9% of 320,000 active | Potency, µM (titrated, usually from 28.7 µM), for the others: top-dose activity change, negative = inhibition, usual class: inhibitors | P. falciparum luciferase reporter growth, 96 h; also: potency is read from the fitted curve at half-maximal effect; % is scaled to controls: 0 for no effect and ±100 for the full control effect
#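 Plates of compound plus infected erythrocytes (2% hematocrit, 0.05% parasitemia final) incubate 96 hours, 37 C, 5% CO2. Detection reagent added; reduced luminescence from the parasites' luciferase reporter flags inhibition.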
# Pf growth 48h: P. falciparum growth inhibition at 48 hours (one generation). Potency, µM (doses to about 28.7 µM), for inactives: at the highest dose activity change, negative = inhibition, hits mostly inhibitors. P. falciparum luciferase growth in erythrocytes, 48 h. 5.9% of 310,000 active; also: potency is read from the fitted curve at half-maximal effect; % is scaled to controls: 0 for no effect and ±100 for the full control effect
#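 Read-out is firefly luciferase luminescence from an integrated reporter in P. falciparum, so falling signal marks reduced parasite growth. Infected erythrocytes were at 2% hematocrit and 0.1% parasitemia (final) in Albumax-supplemented RPMI 1640.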
# The depositor's hits bear a star; i = inactive; u = inconclusive; x = no result shown; [ ] = another dose, or the depositor's remark. Rows were chosen to be rich in hits. Some 21% of all compounds tested hit in one or more screens of this group. Unless noted, calls follow the shape of the dose curve; as a rule, active = well fitted inhibition curve with a large enough effect; inconclusive = small, poorly fitted or top-dose-only effect, or another doubt; inactive = no such curve, though single readings can be large or run the other way.
SMILES,SARS PLpro yeast,Cycloheximide cs,NS1 inh,Shiga toxin inh,Pf growth 96h,Pf growth 48h
Clc1ccccc1C(c1nnnn1Cc1ccco1)N1CCN(Cc2ccco2)CC1 (stereo unspecified),2%,5,-3%,36,3%,15µM*
Cc1cc(F)ccc1NC(=O)Cn1c(C)csc1=O,6%,x,x,x,-14%,u
COc1ccc(/C=C/C(=O)C2CC2)cc1COc1cccc(C)c1C,-2%,1,4%,-7,u,u
Cc1ccc(-c2csc3nc(C)n(-n4c(C)ccc4C)c(=O)c23)o1,-8%,-2,-6%,-14,u,-25%
CS(=O)(=O)c1ccc(Cl)c(NC(=O)COC(=O)c2c(Cl)cccc2Cl)c1,1%,-3,-5%,20,-8%,u
COc1ccc(/C=C/c2ccncc2)cc1OC,-18%,28*,-3%,57*,u,52%
Cc1cc(C)cc(NC(=O)COc2ccc3c(C)c(Cc4ccccc4)c(=O)oc3c2)c1,1%,-3,18%,-10,u,8.3µM*
COc1cccc(C2Nc3ccc4ccccc4c3C3=C2C(=O)CCC3)c1O (stereo unspecified),3%,7,1%,-4,35%,u
Cc1ccc(-c2nc(=S)c3c(n2Cc2cccnc2)CC(C)(C)OC3)cc1,0%,-4,-3%,-7,4%,1%
COc1ccc2c(c1)c(C(C)=O)c(C)n2CCc1ccc(OC)c(OC)c1,3%,-2,-6%,-7,4%,-2%
CCOC(=O)CON1C(=O)C(=O)N(OCC(=O)OCC)C2CCCCC21 (stereo unspecified),1%,1,0%,-2,3%,27%
CCC(=O)Nc1nc(C)c(-c2csc(Nc3ccccn3)n2)s1,-4%,33*,x,103*,6%,13%
CC(=O)NNc1nc(-c2ccc(C)cc2)cs1,4%,23*,u,71*,-3%,0%
Cc1noc(C)c1CSCC(=O)N1CCN(c2ccc([N+](=O)[O-])cc2)CC1,-2%,-5,-46%,-7,12µM*,x
CN(C(=O)Cn1cnc2sccc2c1=O)C1CCCCC1,2%,x,x,x,26%,52%
CC(=O)c1ccc(NC(=O)C2CC(c3ccc(F)cc3)=NO2)cc1 (stereo unspecified),2%,-1,-9%,1,16%,16%
CC(=O)c1ccc(NC2=NCCCS2)cc1,-1%,15,1%,10,20%,76%
CCN(CC)c1ccc(/C=C/c2ccc3ccc(OC)cc3[n+]2CC)cc1,-12%,6,-68%,-5,-4%,1.9µM*
CCCCNC(=S)N=Nc1c(O)[nH]c2ccccc12,-12%,16,x,118*,9.3µM*,u
Cc1cccc(NC(=O)CSc2nc3ccccc3nc2N2CCCC2)c1C,6%,5,-3%,15,u,u
Fc1ccccc1-c1cc2ncccc2cn1,0%,x,x,x,112%,126%
COc1ccc(/C=C/C(=O)c2ccc(Cl)cc2)c(OC)c1,-10%,43*,13%,80*,43%,134%
O=C(CSC(=S)N1CCCCC1)Nc1ncc2c(n1)CCCC2=O,-1%,-2,-3%,12,11%,3%
c1ccc(CCCc2nc(-c3ccccn3)no2)cc1,u,46*,-7%,62*,u,141%
Cc1ccc(NC(=O)CN2CCCC2c2cccn2C)cc1C (stereo unspecified),-1%,x,x,x,x,x
SMILES,SARS PLpro yeast,Cycloheximide cs,NS1 inh,Shiga toxin inh,Pf growth 96h,Pf growth 48h
O=S(=O)(Nc1ccc(N2CCOCC2)cc1)c1ccc(F)cc1,0%,1,0%,24,-25%,18%
O=[N+]([O-])c1cc(/C=N\O)ccc1Oc1ccc(F)cc1,-3%,27*,-10%,27,-6%,14%
Cc1cccc(C(=O)N[C@H](C(=O)Nc2ccc3c(c2)OCO3)C(C)C)c1,-17%,x,x,x,x,x
O=c1oc(Nc2ccccc2F)nc2ccccc12,6%,34*,-7%,53*,227%,62%
CN=c1scc(C)n1/N=C/c1ccc(O)cc1,-3%,38*,-31%,117*,x,206%
COc1ccccc1N/C(=N/S(=O)(=O)c1ccc(C)cc1)c1ccc(Cl)cc1,-27%,3,-7%,34,u,u
COc1ccc(Nc2cc(C(=O)NCCCN3CCN(C)CC3)c3ccccc3n2)c(OC)c1,-3%,30,-10%,2,167%,u
O=C(CC1Sc2ccccc2NC1=O)Nc1cccc(-c2nnc3n2CCCCC3)c1 (stereo unspecified),3%,13,-4%,97*,13µM*,9.3µM*
Cc1ccc(S(=O)(=O)N2CCc3ccccc3C2CC(=O)O)cc1 (stereo unspecified),-1%,-1,-5%,9,37%,22%
Cn1cc(CCC(=O)N2CCCC(CCC(=O)NCc3ccc(F)c(F)c3)C2)cn1 (stereo unspecified),1%,17*,-3%,43*,28%,u
Cc1ccc(C)c(OCCC(=O)Nc2ccc3c(c2)OCO3)c1,-5%,x,x,x,-29%,-24%
O=C1c2ccccc2NC(c2ccc(O)cc2)N1c1ccccc1 (stereo unspecified),-2%,36*,0%,58*,u,63%
O=C(Nc1ccc(OC(F)(F)F)cc1)C1CCCN(S(=O)(=O)c2cnc[nH]2)C1 (stereo unspecified),1%,-2,-9%,-1,u,11%
COc1ccc2ccc(O)c(CN(C)CC(=O)Nc3ccccc3C(F)(F)F)c2c1,1%,-4,15%,16,u,12µM*
Cc1ccc2nc(COC(=O)CNC(=O)c3ccccc3)cn2c1,1%,x,x,x,8%,-13%
CC(C)n1nnnc1SCC(=O)Nc1ccc2c(c1)OCCO2,1%,57*,0%,117*,156%,111%
O=C(COc1ccc2ccccc2c1Br)NCc1ccccn1,-1%,23*,-8%,57*,3%,33%
CCOC(=O)CNC(=O)C(CO)NC(=O)OCc1ccccc1 (stereo unspecified),-1%,26*,2%,6,u,10%
CCOc1ccc2[nH]c(=O)c(CN(Cc3nnnn3Cc3ccco3)C3CCCCC3)cc2c1,-2%,6,u,-17,22%,12µM*
CSC(=S)N/N=C/c1ccc(Br)cc1,1%,18,x,14,u,u
Nc1ccc(Br)cc1C(=O)O,-10%,-6,10%,-9,u,-2%
